Experimental data from ChEMBL document CHEMBL4888484, “Replenishing the malaria drug discovery pipeline: Screening and hit evaluation of the MMV Hit Generation Library 1 (HGL1) against asexual blood stage Plasmodium falciparum ,using a nano luciferase reporter read-out” (2022).
Out of some 4,800 compounds screened, about 420 (8.8%) showed an effect of 50% or more. Only a selection was taken, and strong results are over-represented in it overall.

System: Plasmodium falciparum
Experiment: Confirmatory screen in NF54 nanoGlo assay, in single point, at 2uM, 72h
Assay type: functional, Erythrocyte
Details: timepoint 72 hour

Point of comparison: `O=C(CN1CCN(Cc2ccccc2F)C1=O)NC1CCCCCCC1`, “% Inhibition” value -11%. Against it:
- COc1ccc(O)c([C@H]2Nc3ccccc3-n3c(-c4ccc(C)cc4)c4c(=O)n(C)c(=O)n(C)c4c32)c1 — higher, 25%
- COc1cccc(C(=O)N2CCCO[C@H](C(C)C)C2)c1 — higher, -9%
- Cc1ccc(C(=O)Nc2ccc3c(c2)OC(C)(C)C(=O)N3)cc1 — higher, -4%
- CN(CC(=O)N(C)C1CCC(c2ccccc2)CC1)c1cnccn1 (centres undefined) — higher, -8%
- COc1cc(NC(=O)CN2C(=O)N[C@](C)(c3ccc4c(c3)OCCO4)C2=O)c(OC)cc1Cl — higher, 2%
- O=C(CCn1c(=O)[nH]c2ccsc2c1=O)NCc1ccccc1 — higher, 37%
- O=C(CCc1ccccc1)N[C@@H](c1ccccc1)c1ccc2c3c(cccc13)CC2 — lower, -12%
- C[C@@H]1CN(C[C@@H]2CN(CCOCc3ccccc3)C[C@@H]2CO)C[C@H](C)O1 — higher, -5%
- CCc1nnc2ccc(S(=O)(=O)Nc3ccc(F)c(F)c3)cn12 — higher, -6%
- O=C(Nn1cnc2ccccc2c1=O)c1cnccn1 — higher, 2%
- Nc1ncn(C(=O)c2ccc(Cl)cc2)n1 — lower, -14%
- COc1nc2ncnc(OC)c2nc1C#N — higher, 3%
- COc1ccc(S(=O)(=O)N(CC(=O)N2CCN(Cc3ccc4c(c3)OCO4)CC2)C2CCCCC2)cc1OC — higher, -3%
- CC(C)(C)OC(=O)N1CCC[C@H]1C(=O)n1ccnc1 — higher, -2%
- CCOc1ccc(-[n+]2cc(-c3ccccc3)n3c2CCC3)cc1 — higher, 80%
- CCOc1nc(C)nc2cc(-c3ccccc3)n(Cc3ccccc3)c12 — higher, 0%
- O=C(O)C1Cc2c([nH]c3ccccc23)C(/C=C/c2ccccc2)N1 (centres undefined) — higher, -1%
- Cc1noc2nc(C3CC3)cc(C(=O)N3CCC[C@H](C)CC3)c12 — the same, -11%
- CC1NC2(C(=O)N(Cc3ccc(F)cc3)c3ccccc32)C2C(=O)N(c3cccc4ccccc34)C(=O)C12 (centres undefined) — higher, 4%
- CC1(C)C2OCCCC2C1(N)C(=O)Nc1cn[nH]c1 (centres undefined) — higher, 4%
- CCCn1cc(CNc2nnc(C(C)(C)C)o2)cn1 — higher, -5%
- CN1CCN(C2(CNc3ccnc4ccccc34)CCCC2)CC1 — higher, 91%
- c1ccc(Oc2ccnc(NCC34COCCN3CCOC4)n2)cc1 — higher, -10%
- Fc1cccc(F)c1CNC[C@@H]1NCCc2ccccc21 — higher, -5%
- O=c1[nH]c2nccnc2c(=O)n1Cc1ccc(F)cc1 — the same, -11%
- O=C1N[C@H]2C[C@@H](C(=O)NC[C@H]3O[C@H](CCOc4cc(-c5ccccc5)ccc41)CC[C@@H]3O)N(Cc1ccc(Cl)c(F)c1)C2 — higher, -1%
- CCOC(=O)C(Nc1cccc(NC(C(=O)OCC)C(=O)OCC)c1)C(=O)OCC — lower, -16%
- Nc1nccnc1C(=O)NCc1ccc(Cn2ccnc2)cc1 — higher, -5%
- O=c1[nH]c(=O)n(S(=O)(=O)c2ccccc2)cc1F — higher, 92%
- O=S(=O)(c1ccccc1)N1CCN(S(=O)(=O)c2ccc(Cl)cc2)C1 — higher, 2%
- Cc1ccc(N2CCN(S(=O)(=O)c3ccccc3)[C@@H](C)C2=O)cc1F — higher, -5%
- COc1ccc(CCNc2oc(-c3cccnc3)nc2C#N)cc1OC — higher, 31%
- O=C(CNC1=NC(=O)C(c2ccccc2)(c2ccccc2)N1)NCc1ccc(F)cc1 — higher, -1%
- COc1ccc(-n2ncc3c(NCCNC(=O)c4ccccc4Cl)nc(C)nc32)cc1 — lower, -12%
- Cc1ccc(OCC(=O)Nc2ccc(N3CCn4c(nc5ccccc54)C3)cc2Cl)cc1 — lower, -17%
- Cc1ccc(OCC(=O)Nc2cc(C)nn2-c2nc3c(cnn3-c3ccc(C)c(C)c3)c(=O)[nH]2)cc1 — higher, 65%
- C1CCC(Nc2nc3nonc3nc2N2CCCCC2)CC1 — higher, 1%
- CC(C)CN(CC(C)(C)C)C(=O)c1cc[nH]n1 — higher, -6%
- O=C(c1ccccc1Cl)N1CCC[C@H](n2cnc3ccccc3c2=O)C1 — higher, 18%
- CCN(c1ccc(C(=O)N(C)C2(C#N)CCC2)cc1)C(C)C — higher, -3%
- O=S(=O)(Cc1ccccc1)Nc1nnc[nH]1 — higher, -1%
- CCn1nccc1CNc1cc(Cl)cc2c1OCC2 — higher, -8%
- CC(C)(C)OC(=O)N1C[C@@H](O)CC1=O — the same, -11%
- COc1ccc(C(=O)Nc2nnc([C@H]3CC(=O)N(c4ccc(C)cc4)C3)o2)cc1OC — lower, -16%
- COc1ccc(C(=O)N2c3ncnn3C(c3ccccc3)CC2c2ccc(C)cc2)cc1OC (centres undefined) — higher, 78%
- COc1ccc(C2CC(c3ccccc3)N(C(C)=O)c3ncnn32)cc1 (centres undefined) — higher, -9%
- CCCN1CCN(CC(=O)Nc2sccc2C#N)c2cc(F)ccc21 — higher, 2%
- Cc1ccc(NC(=O)c2cc[nH]n2)c(C)c1 — lower, -18%
- COc1ccc(-c2c(C)nn3c(N4CCC(C(=O)NC5CC5)CC4)cc(C)nc23)cc1OC — higher, 37%
- COc1ccc(-c2cc3nc(C)cc(N4CCN(C/C=C/c5ccccc5)CC4)n3n2)cc1OC — higher, 42%
- COc1ccc(-c2nn3c(N4CCN(CC=Cc5ccccc5)CC4)cc(C)nc3c2C)cc1OC — higher, 55%
- Cc1c(C2=NO[C@H]3C(=O)N(c4ccc5ccccc5c4)C(=O)[C@@H]23)cnn1C — higher, 0%
- C[C@H](NC(=O)c1nnn(C)c1C(F)(F)F)c1cscn1 — higher, 7%
- COc1ccc(CCNC(=O)CCCC(=O)Nc2cccnc2)cc1OC — higher, 3%
- COc1ccc(Cl)cc1S(=O)(=O)N(C)[C@H]1CCc2n[nH]c(=O)n2CC1 — higher, -5%
- CCc1cc(N2C[C@@H]3NC(=O)CN(C)Cc4ccc(OC)c(c4)Oc4cccc(c4)CO[C@H]3C2)nc(N(C)C)n1 — higher, 60%
- CCN1CC(=O)N[C@H]2CN(C(=O)CCn3ccnc3C)CC[C@@H]2OCc2cccc(c2)Oc2cc(OC(C)C)cc(c2)C1=O — higher, 9%
- COCCCN1CC(=O)N[C@@H]2CN(C(=O)CCc3cccnc3)CC[C@@H]2OCc2cccc(c2)Oc2cc(ccc2OC)C1 — higher, 14%
- O=c1cc2n(c(=O)[nH]1)CC(c1ccccc1)=NN2 — higher, 4%
- Cc1nnc2sc(Nc3ccccc3)nn12 — higher, -2%
- NCc1cccc(C(=O)N2CCc3cc4ccc3[C@@H]2c2cccc(c2)OCCCNC(=O)c2cc(ccc2O)O4)c1 — higher, 93%
- O=C1NCCCOc2cccc(c2)[C@H]2c3ccc(cc3CCN2C(=O)CCN2CCOCC2)Oc2ccc(O)c1c2 — higher, 59%
- NC(=O)C1CCN(CCC(=O)N2CCc3cc4ccc3[C@@H]2c2cccc(c2)OCCCNC(=O)c2cc(ccc2O)O4)CC1 — higher, 96%
